Compound activity from PubChem.
G9a inh: blocks human histone lysine methyltransferase G9a. Potency, µM (highest dose often 102 µM), for inactives: at the top dose activity, negative = inhibition, hits mostly inhibitors. 8.8% of 350,000 active. G9a H3K9 monomethylation, AlphaScreen, 2 h. AID 504332; note: % is set by controls: 0 for no effect and ±100 for the full control effect; nearly all actives have a fitted effect of over 75% in size
Target sequence (Q96KQ7 913-1193 limits assumed): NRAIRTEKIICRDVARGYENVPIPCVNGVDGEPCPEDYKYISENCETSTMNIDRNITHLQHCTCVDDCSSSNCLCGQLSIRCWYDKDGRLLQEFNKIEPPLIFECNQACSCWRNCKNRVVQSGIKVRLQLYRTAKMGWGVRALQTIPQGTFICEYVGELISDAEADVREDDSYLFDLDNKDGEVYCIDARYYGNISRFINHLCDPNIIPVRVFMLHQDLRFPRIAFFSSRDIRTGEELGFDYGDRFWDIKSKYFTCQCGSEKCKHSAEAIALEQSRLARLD
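G9a (20 nM) preincubated 15 min RT with compounds, then 500 nM biotinylated H3K9 peptide and 20 uM SAM added; 2 h RT reaction. Monomethyl-H3K9 product detected by AlphaScreen with anti-H3K9me1 antibody, streptavidin donor and anti-rabbit IgG acceptor beads.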
Sfp PPTase inh: inhibitors of Bacillus subtilis Sfp phosphopantetheinyl transferase; Biochemical Sfp PPTase activity, qHTS; Potency, µM, inactives show largest response in the series, negative = inhibition, actives largely listed as inhibitors; AID 1490; 3.5% of 310,000 active;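 note: the enzyme is Sfp with the accession as filed and its product quenches rhodamine fluorescence; 0% = enzyme reaction without inhibitor and -100% = no enzyme wells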
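Reaction rates are the 30-min fluorescence difference (ex 525, em 598 nm) in wells containing 15 nM Sfp, 5 uM rhodamine-CoA and 12.5 uM BHQ-2-YbbR at pH 7.6 with 10 mM MgCl2.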
JMJD2A Tudor inh: blocks the human JMJD2A Tudor domain. O75164. AlphaScreen JMJD2A-Tudor / H3K4me3 peptide binding. Potency, µM (doses to about 114 µM), without a hit: at the highest dose activity change, negative = inhibition, actives largely listed as inhibitors. 4.4% of 390,000 active. AID 504339; note: % is set by controls: 0 for no effect and ±100 for the full control effect; nearly all actives have a fitted effect of over 50% in size
HP1b chromo inh: HP1-beta chromodomain-methylated histone interaction inhibition | P83916 | AlphaScreen HP1-beta / biotin-H3K9me3 peptide binding | Potency, µM (highest dose often 114 µM), without a hit: at the highest dose activity change, negative = inhibition, usual class: inhibitors | 0.56% of 390,000 active | AID 540317; note: nearly all actives have a fitted effect of over 70% in size
Target sequence (P83916 whole entry, looked up): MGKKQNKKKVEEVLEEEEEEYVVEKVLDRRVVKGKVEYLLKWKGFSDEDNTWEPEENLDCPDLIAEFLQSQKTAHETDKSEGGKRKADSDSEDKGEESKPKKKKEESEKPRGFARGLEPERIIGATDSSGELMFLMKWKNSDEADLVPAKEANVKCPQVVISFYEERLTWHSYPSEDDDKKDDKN
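Compound inhibition of the preformed complex between 50 nM HP1-beta and 50 nM biotinylated H3K9me3 peptide was read by AlphaScreen. Buffer was PBS pH 7.4 with 0.01% Tween-20. Incubations ran 30 min at room temperature, with 10 ug/mL donor/acceptor beads.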
BAZ2B inh: BAZ2B (human) inhibition; Q9UIF8; AlphaScreen BAZ2B-H3K14Ac peptide displacement; Potency, µM (titrated, usually from 114 µM), without a hit: top-dose activity change, negative = inhibition, actives largely listed as inhibitors; 4.4% of 360,000 active; AID 504333; note: % is set by controls: 0 for no effect and ±100 for the full control effect; nearly all actives have a fitted effect of over 60% in size
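Inhibition is scored as reduced AlphaScreen emission. The BAZ2B/b-H3(5-23)K14Ac complex (50 nM each) in PBS pH 7.4, 0.01% Tween-20 meets compound (up to 110 uM) for 30 min at RT before bead addition.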
Active calls of the source: *; [ ] = dose if it differs, or a comment. This is a sample that favours compounds with a hit; in the whole collection about 12% have one here. Calls come from the whole dose curve; as a rule, active = well fitted curve in the direction sought with a large enough effect; inconclusive = small, poorly fitted or top-dose-only effect, or another doubt; inactive = no such curve, though single readings can be large; an effect the other way counts as inactive or inconclusive. Potency is the fitted concentration of half-maximal effect.

Screening CC1(C)Cc2c(sc3nn[nH]c(=O)c23)CO1 returned G9a inh 31.6µM*, Sfp PPTase inh -12.7%, JMJD2A Tudor inh -11.7%, HP1b chromo inh -13.1% and BAZ2B inh 13.7%.
COc1ccc2c(c1)CC/C(=C\C=C\c1ccccc1OC)C2=O was read as G9a inh 7.94µM*, Sfp PPTase inh 25.1µM*, JMJD2A Tudor inh -14.9%, HP1b chromo inh 16.2% and BAZ2B inh 8.2%.
`COCCOC(=O)C1=C(C)NC(=O)NC1c1ccc(-c2ccc(F)cc2)o1` (stereo not given) gave G9a inh 50.1µM*, Sfp PPTase inh -15.5%, JMJD2A Tudor inh -34.8%, HP1b chromo inh -11.2% and BAZ2B inh -32.5%.
O=C(O)CCC(=O)Nc1ccccc1Oc1ccccc1 was read as G9a inh -10.6%, Sfp PPTase inh 9.5%, JMJD2A Tudor inh 20µM*, HP1b chromo inh 1.3% and BAZ2B inh -21.4%.
COC(=O)C1=C(C)NC(=O)CC1c1ccccc1F (stereo not given) was read as G9a inh 17.2%[59 µM], Sfp PPTase inh 19.5%, JMJD2A Tudor inh -5.8%, HP1b chromo inh -0.9% and BAZ2B inh -2.5%.
Screening O=C1/C(=C/c2ccccc2)CCCc2ccccc21 returned G9a inh 7.9%[59 µM], Sfp PPTase inh -8.7%, JMJD2A Tudor inh 100µM*, HP1b chromo inh 116.0% and BAZ2B inh 85.8%.
Cc1cccc(OC(C)C(=O)Nc2nc(-c3ccncc3)cs2)c1 (stereo not given) was read as G9a inh 35.5µM*, JMJD2A Tudor inh -5.2%, HP1b chromo inh 21.9% and BAZ2B inh 5.1%.
For c1nc(NCCN2CCOCC2)c2c3c(sc2n1)CCCCC3 the results were G9a inh inconclusive, Sfp PPTase inh 9.1%, JMJD2A Tudor inh -8.4%[57.1 µM], HP1b chromo inh 63.8% and BAZ2B inh -4.5%.
`COC(=O)CN(C(=S)Nc1ccc(F)cc1)C1CC(=O)N(c2ccc(OC)cc2)C1=O` (stereo not given) gave G9a inh 39.8µM*, Sfp PPTase inh 30.8%, JMJD2A Tudor inh -25.6%, HP1b chromo inh 1.3% and BAZ2B inh 4.0%.
`COC(=O)c1sc2nc(N)c(C#N)cc2c1N` gave G9a inh 44.7µM*, Sfp PPTase inh -17.7%, JMJD2A Tudor inh -15.0%, HP1b chromo inh 15.3% and BAZ2B inh -31.8%.
For CCOC(=O)N1CCC(NCCNC(=O)c2ccc(F)cc2)CC1 the results were G9a inh -24.2%[2.33 µM], JMJD2A Tudor inh -9.9%, HP1b chromo inh 36.5% and BAZ2B inh -19.5%.
For CC(CC(=O)N1CCc2ccccc21)c1ccccc1 (stereo not given) the results were G9a inh 73.2%[59 µM], Sfp PPTase inh 9.9%, JMJD2A Tudor inh 48.0%, HP1b chromo inh 129.2% and BAZ2B inh 50.5%.
Cc1ccc(OCc2nc(-c3ccc(C(=O)N4CCN(c5ccccc5)CC4)cc3)oc2C)cc1 was read as G9a inh -29.9%[59 µM], JMJD2A Tudor inh -28.3%, HP1b chromo inh 30.9% and BAZ2B inh -11.3%.
COc1ccc(NC(=S)Nc2ncccc2C)cc1OC was read as G9a inh 22.4µM*, Sfp PPTase inh 39.8µM*, JMJD2A Tudor inh inconclusive, HP1b chromo inh inconclusive and BAZ2B inh inconclusive.
For C#CCOCCOCCOCCNc1nc(N2CCN(C(=O)[C@H](CCCCN)n3cc(CCCC)nn3)CC2)nc(N2CCN(C(=O)[C@H](CCCCN)n3cc(CCCC)nn3)CC2)n1 the results were G9a inh 39.8µM*, Sfp PPTase inh -4.1%, JMJD2A Tudor inh inconclusive, HP1b chromo inh -6.6% and BAZ2B inh inconclusive.
C=CCN1C(=O)C2C3C=CC(C2C1=O)C1C2C(=O)N(CC=C)C(=O)C2C31 (stereo not given) was read as Sfp PPTase inh 4.7%, JMJD2A Tudor inh -1.7%, HP1b chromo inh 37.2% and BAZ2B inh -10.2%.
`O=C1Nc2ccccc2/C1=N/N=C/c1cccc(O)c1` gave Sfp PPTase inh -7.4%, JMJD2A Tudor inh inconclusive, HP1b chromo inh -29.2% and BAZ2B inh -14.6%.
